An excerpt weighted towards active compounds, which were near 3.7% of everything screened.
Ecoli rRNA inh – inhibitors of bacterial rRNA selective over humanized ribosomes; E. coli WT GFP vs humanized-ribosome RFP mutants, fluorescence, 24 h; active compounds read low; DMSO median 0, no signal -100; GFP signal change (wild-type ribosome), % (no concentration beside the values); actives 1.6% (n = 350,000); AID 720706;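 active means significant combined selectivity score with lowered wild-type GFP, culture density cut under 30%, mutant RFP and density less affected; inactive means any of these conditions unmet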
AF4-AF9 inh – MLL-AF4/AF9 protein interaction inhibition. P42568. inhibition, % at 10 µM. actives 0.47% (n = 350,000). AlphaScreen, biotin-AF4 peptide binding to FLAG-AF9. AID 651704;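 active means every replicate reaching a set inhibition limit, whatever the replicate mean, cut at about 25% in these data; inconclusive means mean inhibition reaches that limit but some replicates miss it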;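 further: 0% = plate neutral control median and 100% = total signal loss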
Target sequence (P42568 whole entry, looked up): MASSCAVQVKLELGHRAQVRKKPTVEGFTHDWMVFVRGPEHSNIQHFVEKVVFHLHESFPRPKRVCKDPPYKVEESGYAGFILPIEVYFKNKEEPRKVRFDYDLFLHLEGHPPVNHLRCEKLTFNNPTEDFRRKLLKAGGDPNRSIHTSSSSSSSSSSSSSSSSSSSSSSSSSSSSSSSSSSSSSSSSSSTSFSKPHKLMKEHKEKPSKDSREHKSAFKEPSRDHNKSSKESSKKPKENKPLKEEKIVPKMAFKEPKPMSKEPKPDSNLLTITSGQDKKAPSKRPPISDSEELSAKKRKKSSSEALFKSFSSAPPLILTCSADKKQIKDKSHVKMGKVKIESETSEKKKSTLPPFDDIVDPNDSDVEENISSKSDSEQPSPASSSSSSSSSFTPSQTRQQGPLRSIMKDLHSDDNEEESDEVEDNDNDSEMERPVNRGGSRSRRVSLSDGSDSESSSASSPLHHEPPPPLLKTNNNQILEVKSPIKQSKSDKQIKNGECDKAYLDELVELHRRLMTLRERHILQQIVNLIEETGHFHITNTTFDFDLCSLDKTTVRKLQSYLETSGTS
MITF act – MITF TRPM1 promoter activation in melanoma cells; SK-MEL-5 TRPM1-promoter luciferase, 24 h; % of positive control, neutral wells = 0; activation, % at 12.5 µM; actives 0.75% (n = 300,000); AID 588334;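 active means mean activation of at least 80% with every replicate also reaching 80%; inconclusive means mean reaches 80% but some replicate falls short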;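 further: 0% = neutral control wells and 100% = parthenolide positive control wells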
esBAF inh – SWI/SNF esBAF complex inhibition | mouse ES cells, Bmi1-luciferase knock-in reporter, 24 h; 100% = twice the neutral-well signal | reporter increase, % at 12.5 µM | actives 2% (n = 350,000) | AID 602393; in the data active means activation above about 40%; inconclusive means no clear call, values can overlap the other calls;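 further: 0% = median of the plate's neutral control wells and 100% = double that signal; a rise in the Bmi1 reporter signal indicates esBAF inhibition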
Wnt bcat act – activates Wnt/beta-catenin signaling in a reporter cell assay | activator, plate reader | activation, % at 9.35 µM | actives 1.2% (n = 300,000) | AID 743398; in the data active means activation above about 30%, passing the limit was not always enough; inconclusive means no clear call, values can overlap the other calls;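 further: 0% = neutral control wells and 100% = positive control wells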
* hit, by the source's call; ? = inconclusive; nt = no result given.

SMILES	Ecoli rRNA inh	AF4-AF9 inh	MITF act	esBAF inh	Wnt bcat act
CCOC(=O)c1ccc(Nc2cnc3ccccc3n2)cc1	9	-2	?	nt	34*
CC1Cc2ccccc2N1C(=O)c1ccc(Br)o1 (stereo not drawn)	-10	4	nt	92*	20
Cc1ccc(C)c(NC(=O)c2cc3ccccc3o2)c1	-2	-4	nt	74*	3
O=C(CSc1cccc[n+]1[O-])C12CC3CC(CC(C3)C1)C2	-27*	-6	-4	nt	0
Cc1cc(=O)oc2cc(NS(=O)(=O)c3ccc(F)cc3)ccc12	-22*	-2	nt	nt	3
O=C(C[C@@H]1CC[C@@H](NC(=O)Nc2cc(F)ccc2F)[C@@H](CO)O1)NCc1ccncn1	0	-3	nt	-4	nt
CCN1CCN(c2ccc(NC(=O)c3cccc(N4CCCC4=O)c3)cc2)CC1	4	3	5	60*	21
Cc1c(C(=O)NNc2c(Cl)cccc2Cl)n(C)oc1=O	-22*	-1	7	3	2
O=[N+]([O-])c1ccc(NC(=S)NCc2ccncc2)cc1	-28*	3	-3	nt	-1
Nc1c(C(=O)c2ccc(Br)cc2)oc2ccccc12	-11	1	16	nt	9
CC(C)NC(=O)C1C(c2ccc(C(F)(F)F)cc2)=Nc2ccccc2N1C(=O)c1ccco1 (stereo not drawn)	-12	5	nt	nt	-1
CC(C)(C)S(=O)N1Cc2cc(C(=O)NCc3ccc4c(c3)OCO4)nc(-c3cccc(-c4cccc(F)c4)c3)c2[C@H]1CCO (stereo partly drawn)	nt	-2	nt	nt	nt
CN1CCc2c(sc(NC(=O)Cc3ccccc3)c2C(N)=O)C1	6	4	nt	-7	2
CCOc1ccc(CNC(=O)CCc2cn(C)c3ccccc23)cc1OC	8	1	4	-7	-1
O=C(CN(Cc1ccccc1)C(=O)c1csnn1)NCc1ccc2c(c1)OCO2	-3	0	-1	0	-3
NC(=O)c1cc(C(=O)c2ccccc2Cl)c[nH]1	-5	-3	1	nt	-6
N#Cc1ccc(NC(=O)c2cccs2)nc1	6	0	86*	?	6
N#C/C(=C/c1ccc(N2CCCCCC2)o1)c1ccc(F)cc1	nt	nt	-5	-13	0
COc1cccc(S(=O)(=O)N2C[C@H](O)COC[C@@H]3O[C@@H](CC(=O)N4CCOCC4)CC[C@H]32)c1	2	1	nt	-3	nt
O=C(N/N=C/c1cccnc1)c1cc(-c2cccs2)nc2ccccc12	nt	nt	9	4	-5
CCCc1cc2c(=O)c(-c3ccc4c(c3)OCCO4)coc2cc1OS(C)(=O)=O	-17	6	59	nt	8
Cc1nn2cc(-c3ccc(Cl)cc3)nc2s1	nt	nt	nt	-2	71*
c1ccc(CSc2ccc(-c3cccnc3)nn2)cc1	-10	-1	89*	59*	-1
NC(=O)C1CCN(c2nc(-c3ccccc3Br)cs2)CC1	-1	-4	nt	nt	38*
O=S(=O)(c1ccc(N2CCN(Cc3ccc4c(c3)OCO4)CC2)nc1)N1CCOCC1	0	nt	nt	nt	-3
SMILES	Ecoli rRNA inh	AF4-AF9 inh	MITF act	esBAF inh	Wnt bcat act
Cc1cc(NC(=O)c2sc3ccccc3c2O)no1	-1	1	10	29	34*
O=C(Nc1ccccc1F)C(=O)Nc1cccc2ccccc12	6	-1	nt	62*	11
O=C(Nc1ccc(N2CCOCC2)cc1)c1cc2ccccc2o1	nt	nt	72	46*	nt
COc1cc2sc3cc(NCCCN4CCOCC4)ccc3c(=O)c2cc1OC	-11	3	38	55*	14
c1ccc(OCCNc2ccn3nc(-c4ccco4)cc3n2)cc1	-11	-2	nt	48*	-1
COc1ccc(NC(=O)Nc2cccc3c2O[C@H](CN(C)S(=O)(=O)c2ccc(Cl)cc2)[C@H](C)CN([C@@H](C)CO)C3=O)cc1	-23*	-1	nt	3	nt
O=[N+]([O-])c1ccc(C[n+]2cc(-c3ccccc3)n3c2CCCCC3)cc1	12	3	3	-4	0
COCC(=O)Nc1ccc2c(c1)OC[C@H](C)N(CCC(F)(F)F)C[C@H](C)[C@H](OC)CN(C)C2=O	2	2	nt	-4	nt
Nc1nc2nn(-c3ccccc3)nc2c(=O)[nH]1	11	-3	49	-22	16
Cc1cc2c(c(SCC#N)n1)C(=O)OC2	2	-1	3	2	0
Cc1noc(C(=O)Nc2cccc(Cl)c2)c1Cl	-15	-6	57	56*	4
COc1ccccc1C(C)Nc1ccc(S(=O)(=O)N2CCN(C)CC2)cc1[N+](=O)[O-] (stereo not drawn)	-8	28*	-9	2	0
O=c1c2ccccc2ncn1-c1cccc(Cl)c1	nt	nt	7	2	nt
O=C(CCC1CCCCC1=O)c1ccccc1 (stereo not drawn)	3	nt	32	17	nt
O=C(CSC(=S)N1CCCC1)c1cc(Br)cc(Br)c1O	-30*	-2	nt	nt	nt
c1ccc2c(COn3nnc4ccccc43)cccc2c1	nt	nt	64	56*	nt
CC(C)C[C@@H]1COc2cc(N(C)CCO)ccc2S(=O)(=O)N1	-3	0	nt	nt	4
CSCC[C@@H](C(=O)O)N1Cc2ccccc2C1=O	4	0	2	3	0
Cc1csc(NC(=O)c2ccoc2C)n1	nt	nt	nt	42*	nt
CC(SCc1nc2sc3c(c2c(=O)[nH]1)CCCC3)C(=O)Nc1ccccn1 (stereo not drawn)	-11	-1	-2	3	3
COc1ccc(CCNC(=O)CCCn2ncn3c(cc4occc43)c2=O)c(OC)c1	5	-2	8	1	0
Cc1ccc(NC(=O)C2C3CCCCC32)cc1[N+](=O)[O-] (stereo not drawn)	-12	4	55	42*	16
Cc1cccc2[nH]c(-c3ccc(NC(=O)c4ccco4)cc3)nc12	nt	nt	49	84*	nt
CC(C)(C)OC(=O)NNC1CC(=O)N(c2ccccc2F)C1=O (stereo not drawn)	nt	nt	-5	6	4
O=c1[nH]c2ccccc2c2nc3ccccn3c12	nt	nt	nt	49*	-4
SMILES	Ecoli rRNA inh	AF4-AF9 inh	MITF act	esBAF inh	Wnt bcat act
COC(=O)/C(=C1/Oc2ccc(C(C)(C)C)cc2S1)C(F)(F)F	11	-22	72	nt	37*
O=c1cc(-c2ccccc2)oc2cc(O)cc(O)c12	nt	-19	100*	7	6
CC(C)NC(=O)Nc1ccc2c(c1)C(=O)N(C)[C@@H]1CC[C@@H](CC(=O)NCC3CCCCC3)O[C@@H]1CO2	0	0	nt	-6	nt
Cc1ccc(C(=O)N2CCN(c3ccc(N4CCOCC4)nn3)CC2)cc1C	1	-18	3	nt	-5
Cc1ccc(C(C)(c2ccc(N)cc2)c2ccc(N)cc2)cc1	-39*	11	nt	-4	5
O=C(Nc1ccc(Cl)cc1)c1ccco1	7	0	45	37	45*
CN(C)c1ccc(CNC(=O)C2(C)Cc3c(-c4ccc(N(C)C)cc4)ccnc3O2)cc1 (stereo not drawn)	-11	17	nt	nt	-1

High-throughput results deposited in PubChem BioAssay by Broad Institute.
